PubChem BioAssay (NCI)
About 83,000 compounds went through this panel and 20% of them were active in at least one assay; those are over-represented in the sample as a whole.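 Percent growth is the endpoint: 0 to 100 indicates growth inhibition (40 means 60% inhibition), 0 means no net growth, and negative values indicate cell death.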 Active and inactive are the calls of the source. The calls were made as follows: active = growth percent below 10; inactive = the rest.

test system: BT-549 breast; assay: NCI-60 one-dose screen, 48 h (100 = growth as untreated, 0 = no growth, -100 = all killed); conditions: 10 µM unless noted

SMILES | growth
Cc1cccc2c1NC(=O)C2(c1ccc(O)cc1)c1ccc(O)cc1 | -35.9% (active)
Cc1ccc(Cl)cc1Nc1nc(C(F)(F)F)ccc1C(=O)N/N=C/c1cccnc1 | 36.7% (inactive)
C=CCc1c2c(c(OC)c3ccoc13)C(=O)/C(=C/c1ccccc1OC)O2 | 46.1% (inactive)
COC(=O)c1cc(-c2ccc(S(C)(=O)=O)cc2)[nH]c1N/N=C/c1c(Cl)cccc1Cl | 70.7% (inactive)
Cn1cc(-c2csc(-c3c[nH]c4ccc(Br)cc34)n2)c2cnccc21 | 7.16% (active)
O=C(N/N=C/c1ccc(F)cc1)c1ccc(C(F)(F)F)nc1Nc1cccc(C(F)(F)F)c1 | 1.7% (active)
N#Cc1c(N)nnn1Cc1cc(=O)oc2c1ccc1ccccc12 | 99.9% (inactive)
CN(CCOc1ccc(C#N)cc1)CCOc1ccc(C#N)cc1 | 91.3% (inactive)
CCOc1nc(-c2ccccc2)cc2c(O)c(C(=O)NN)[nH]c(=O)c12 | 126% (inactive)
COC(=O)c1c2c(c(C)[n+]([O-])c1C)C(=O)C=C(NCc1ccc(OC)cc1)C2=O | -88.8% (active)
CCCCN1C(=O)/C(=c2\sc3n(c2=O)C2C(NN=3)N(CC)C(=O)N2CC)c2ccccc21 (configuration not stated) | 20.6% (inactive)
Nc1ncnc2c1N=C(c1ccc3c(c1)OCO3)CC(c1ccc([N+](=O)[O-])cc1)N2 (configuration not stated) | 96.2% (inactive)
COC(=O)c1c2c(c(C)[n+]([O-])c1C)C(=O)C=C(NCc1ccc(Br)cc1)C2=O | -93.5% (active)
COc1ccc(C(=S)N2CCN(c3ccccc3Cl)CC2)cc1OC | 90.6% (inactive)
CCOC(=O)c1nc(Nc2ccc(NC(=O)Nc3ccc(F)cc3)cc2)c2ccccc2n1 | 106% (inactive)
CC(C)n1cnc2c(=S)nc[nH]c21 | 112% (inactive)
COc1cc(-c2cc(-c3ccc(N(C)C)cc3)nc(N3CCC(O)CC3)c2C#N)cc(OC)c1OC | 30.6% (inactive)
O=C(c1ccc(-c2ccccc2)cc1)c1ccc([N+](=O)[O-])cc1 | 94.5% (inactive)
O=C(Nc1cccc([N+](=O)[O-])c1)c1cc2ccccc2cc1O | -7.42% (active)

SMILES | growth
O=C1c2cccc(NCCN=Cc3cc(O)ccc3O)c2C(=O)c2c(NCCN=Cc3cc(O)ccc3O)cccc21 | 41.7% (inactive)
CN(Cc1ccc(C(F)(F)F)cc1)CC(O)C(=O)Nc1ccc(Cl)cc1 (configuration not stated) | 56.1% (inactive)
O=[N+]([O-])c1ccc(N/N=C(/C(=N/Nc2ccc([N+](=O)[O-])cc2)c2ccccc2)c2ccccc2)cc1 | 102% (inactive)
Cc1c(-n2nnc(-c3nc4ccccc4s3)c2N)c(=O)n(-c2ccccc2)n1C | 107% (inactive)
Cc1cc(N)c2cc(NC(=O)/C=C\c3ccccc3Cl)ccc2n1 | -72.8% (active)
C=C1C(=O)O[C@H]2[C@H]1CC/C(COC(=O)CCSCCC(=O)OC/C1=C/CC[C@@]3(C)O[C@H]3[C@H]3OC(=O)C(=C)[C@@H]3CC1)=C\CC[C@@]1(C)O[C@@H]21 | -9.47% (active)
COc1cc(CNS(=O)(=O)c2ccc(C)cc2)ccc1OCc1cn(-c2ccc(Br)cc2)nn1 | 110% (inactive)
CCn1c(SCC(=O)c2ccc(Br)cc2)nnc1-c1ccncc1 | 116% (inactive)
Cc1ccc(-n2c(=S)[nH]c3sc4c(c3c2=O)CCC(=O)C4)cc1 | 59.9% (inactive)
C#Cc1cccc(Nc2ncnc3ccc(-c4cnc(N)nc4)cc23)c1 | 28.9% (inactive)
CCCCN[C@H]1CC[C@@]2(C)[C@@H](CC[C@@]3(C)[C@H]2[C@H](O)C[C@H]2/C(=C(\CCC=C(C)C)C(=O)OC)[C@@H](OC(C)=O)C[C@@]23C)[C@@H]1C | 93.5% (inactive)
Fc1cc(F)cc(C(c2c[nH]c3ccccc23)c2c[nH]c3ccccc23)c1 | 135% (inactive)
C#CCOc1cccc(Nc2ncnc3c(NC(=O)C=C)cccc23)c1 | 8.49% (active)
COc1cc(CNS(=O)(=O)c2ccc(C)cc2)ccc1OCc1cn(-c2ccc(F)cc2)nn1 | 83.6% (inactive)
CCc1ccc(C(=O)/C=C/C23c4ccccc4C(c4ccccc42)C2C(=O)NC(=O)C23)cc1 (configuration not stated) | -7.29% (active)
Nc1ncnc2c1N=C(c1ccc(Cl)cc1)CC(c1ccc3c(c1)OCO3)N2 (configuration not stated) | 95.5% (inactive)
Cc1ccc(S(=O)(=O)N2CCCC2CO)cc1 (configuration not stated) | 86.6% (inactive)
CC(=O)Nc1nc2ccc(NS(=O)(=O)c3cccc4c(N(C)C)cccc34)cc2[nH]1 | 61.3% (inactive)
